Source: PubChem BioAssay (NCI)
About 83,000 compounds went through this panel and 20% of them were active in at least one assay; those are over-represented in the sample as a whole.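 Assay: single dose, 48 h. Readout: percent growth (0 = no net growth; negative = cell death). Active: <10.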 Values without a mark were called inactive. Active and inactive are the calls of the source.

What was measured:
Assay in all cases: NCI-60 one-dose screen, 48 h (100 = growth as untreated, 0 = no growth, -100 = all killed)
Details in all cases: 10 µM unless noted
[1] = tested on: BT-549 breast
[2] = tested on: MDA-MB-435 melanoma
[3] = tested on: SW-620 colon
[4] = tested on: MCF7 breast
[5] = tested on: HCT-116 colon
[6] = tested on: HCC-2998 colon
[7] = tested on: KM12 colon

Structure (SMILES)	growth [1]	growth [2]	growth [3]	growth [4]	growth [5]	growth [6]	growth [7]
COc1cc(C(=O)Nc2cc(OC)c3ccn(C)c3c2)cc2c1C[C@]1(C)CC[C@@H](O)C(C)(C)[C@H]1O2	8.8% (active)	-36.1% (active)	2.19% (active)	6.32% (active)	12.6%	37.4%	27%
CC(C)(C)CC(C)(C)Cc1ccc(OCCOCC[N+](C)(C)Cc2ccccc2)cc1	-16% (active)	-23.9% (active)	30.2%	12.9%	20.8%	-10% (active)	-52.6% (active)
O=c1[nH]c(-c2cccc(F)c2)cc2cc(F)ccc12	66.5%	-25.5% (active)	26.9%	13.6%	25.4%	44.6%	23.6%
COc1ccc2c(c1)Oc1nc(N)c(C#N)c(N)c1C2Sc1ccc(SC)cc1 (stereo unspecified)	38.9%	24.2%	-8.99% (active)	-20.7% (active)	10.2%	58.9%	53.3%
Nc1c(C(=O)Nc2ccccc2)sc2nc3c(cc12)CN(C(=O)OCc1ccccc1)CC3	52.1%	-8.75% (active)	30.1%	21.1%	28.7%	77.5%	39.1%
CCOCc1cc(C(C)(C)C)ccc1O	104%	102%	93.4%	97.6%	91.2%	104%	106%
O=C(Nc1ccc(S(=O)(=O)NC2CCCCCC2)cc1)C(c1ccccc1)S(=O)(=O)c1ccc(F)cc1 (stereo unspecified)	-3.97% (active)	-17% (active)	24.6%	0.0605% (active)	5.61% (active)	15.4%	5.09% (active)
Cc1ccc(-c2nc(C#N)c(S(=O)(=O)N(C)CCO)o2)cc1	76.7%	65%	35.1%	39.8%	53.4%	107%	89.9%
COc1cc(NCC(=O)Nc2cc(Nc3ccc(C)cc3)ncn2)c(Cl)c(OC)c1Cl	101%	102%	103%	78.6%	88.4%	92.6%	87.5%
CN1CCN(S(=O)(=O)O[C@@H]2C(=O)N(c3cc4c5ccccc5ccc4c4ccccc34)[C@H]2c2ccc(F)cn2)CC1	95.8%	98.1%	98.2%	87.4%	85.3%	90.4%	91.1%
COc1cccc(NC(=O)Nc2ccc(Oc3ncnc4[nH]c(C)c(C)c34)cc2)c1	99.6%	100%	81.7%	40.9%	81.6%	103%	52.2%
C#C[C@@]1(O)[C@@H](CO)O[C@@H](n2cc(F)c3c(N)ncnc32)[C@@H]1O	-23.9% (active)	1.49% (active)	1.66% (active)	2.03% (active)	1.44% (active)	-27.2% (active)	10.2%
C=C(C)[C@@H]1CC[C@]2(C(=O)OCCOCCOCC[P+](c3ccccc3)(c3ccccc3)c3ccccc3)CC[C@]3(C)[C@H](CC[C@@H]4[C@@]5(C)CC[C@H](OC(C)=O)C(C)(C)[C@@H]5CC[C@]43C)[C@@H]12	-89.8% (active)	-91.3% (active)	-77.9% (active)	-76% (active)	-92.2% (active)	-88.4% (active)	-89.8% (active)
Nc1c(C(=O)Nc2cccc3ccccc23)sc2nc3c(cc12)CCCCC3	12.6%	-32.2% (active)	24.3%	17.7%	8.52% (active)	33.1%	22.8%
C=C1C(=O)O[C@H]2[C@H]1CC/C(COC(=O)NCC(=O)Nc1ccc(OC)c(C(N)=O)c1O)=C\CC[C@@]1(C)O[C@@H]21	47.4%	56.3%	10.6%	18.6%	36%	102%	92.8%
CCC1=C[C@H]2CN(CCc3c([nH]c4ccccc34)[C@@](C(=O)OC)(c3cc4c(cc3OC)N(C)[C@H]3[C@@](O)(C(=O)OC)[C@H](OC(C)=O)[C@]5(CC)[C@@H]6C[C@@H]6CN6CC[C@]43[C@@H]65)C2)C1	16.1%	-32.6% (active)	29.2%	7.76% (active)	4.74% (active)	22.2%	16.2%
NS(=O)(=O)c1ccc(-n2nc(-c3ccccc3)ccc2=O)cc1	123%	113%	108%	96%	102%	108%	99.6%

Structure (SMILES)	growth [1]	growth [2]	growth [3]	growth [4]	growth [5]	growth [6]	growth [7]
COc1ccc2c(c1)OC13Oc4cc(OC)ccc4C=C1CCCCC3=C2	92%	105%	90.7%	75.2%	73.4%	97.7%	94.8%
C=C(C)[C@@H]1CC[C@]2(C(=O)OCCCC[P+](c3ccccc3)(c3ccccc3)c3ccccc3)CC[C@]3(C)[C@H](CC[C@@H]4[C@@]5(C)CC[C@H](OC(=O)C(Cl)Cl)C(C)(C)[C@@H]5CC[C@]43C)[C@@H]12	-71.6% (active)	-62.3% (active)	0.909% (active)	3.36% (active)	-76.3% (active)	-62.8% (active)	-54.8% (active)
CNc1cccc2c1C(=O)c1cccc(N)c1C2=O	30.8%	36.1%	63.1%	25%	31.5%	93.9%	35.8%
C=C(C)[C@@H]1CC[C@]2(C(N)=O)CC[C@]3(C)[C@H](CC[C@@H]4[C@@]5(C)CCCNC(C)(C)[C@@H]5CC[C@]43C)[C@@H]12	85.2%	78.7%	75.5%	45.3%	55.8%	98.2%	79.8%
CC1(C)Cc2c(Br)c(Br)c(Br)c(OCC(O)CN3CCOCC3)c2O1 (stereo unspecified)	78%	87.5%	94.5%	114%	77.9%	95.9%	95%
COc1cc(C2=NN(c3ccccc3)C(c3cccc(Nc4ccnc5cc(C(F)(F)F)ccc45)c3)C2)cc(OC)c1OC (stereo unspecified)	114%	104%	94.8%	80.6%	89.7%	90%	88.1%
CC1(c2ccccc2Cl)NC(=O)NC1=O (stereo unspecified)	99%	105%	102%	96.9%	107%	92.3%	109%
COC(=O)c1oc2c(C(=O)/C=C/c3ccc(OC)cc3)c(OCCCN3CCCCC3)ccc2c1C	22.9%	6.56% (active)	-17.9% (active)	6.82% (active)	1.36% (active)	-45% (active)	-11.5% (active)
Cc1c(Cl)cccc1NC(=O)c1sc2nc3c(cc2c1N)COCC3	49.6%	-20% (active)	22.8%	16.4%	19.7%	65.1%	31.8%
O=c1nc(-c2ccccc2)c2cc(-c3ccc(N4CCCC4)nc3)ccc2[nH]1	64%	-1.96% (active)	45.8%	35.4%	45.7%	80.5%	56.7%
CC[C@H](Nc1ncnc2nc[nH]c12)c1nc2cccc(CC(=O)c3ccc(C(=O)NO)cc3)c2c(=O)n1-c1ccccc1	85.8%	97.6%	96.3%	77.9%	90.5%	88.9%	93.5%
Cc1ccc2nc3nc4ccc[nH]c4cc3c2c1	93.2%	106%	108%	2.23% (active)	97.1%	63.7%	47.8%
O=C(CCCC(=O)Nc1ccc(-n2nnc3cc(Cl)c(Cl)cc32)cc1)Nc1ccc(-n2nnc3cc(Cl)c(Cl)cc32)cc1	51.2%	51.2%	49.6%	22.6%	45.3%	93.7%	70.9%
COCCc1n(Cc2ccc3ccccc3c2)c2ccccc2[n+]1Cc1ccc2ccccc2c1	-48.5% (active)	-87.5% (active)	-73.7% (active)	-68.1% (active)	-81.2% (active)	-78.1% (active)	-86.2% (active)
C#Cc1ccccc1NC(=O)c1sc2nc3c(cc2c1N)CCCCC3	96.4%	95.1%	102%	81.5%	109%	105%	102%
CC(=O)Oc1ccc(O)cc1	92.7%	106%	115%	88%	95.3%	123%	103%
